Laboratory results published in PubChem BioAssay (Tox21).
Results filed as inconclusive are left out. Entries that show only a call come without a potency. Calls of active or inactive are those of the source. Calls come from the whole dose curve; as a rule, active = well fitted inhibition curve with a large enough effect in the repeat runs; inconclusive = weak or mixed curves; inactive = no such curve, though single readings can be large or run the other way.

assay: qHTS assay to identify small molecule antagonists of the estrogen related receptor (ERR) signaling pathway from Tox21 library (AID 1224848); settings: ERR reporter cell line, luciferase antagonist mode, 18 h; series mostly up to 92.4 µM; note: nearly all actives have a fitted effect of over 50% in size
Outline: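 Compounds dissolved in DMSO are pin-transferred onto ERR reporter cells (2,000 per well) that have settled for 6 h at 37 C. Plates then incubate 18 h at 37 C before ONE-Glo luciferase reagent and a luminescence read 30 min later.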
Potency is the fitted concentration of half-maximal effect.

Structure (SMILES) | Potency
COc1nc(C)nc(NC(=O)NS(=O)(=O)c2ccccc2OCCCl)n1 | inactive
C=CCCC=C | inactive
CC(C)(C)c1ccc(OC(=O)c2ccccc2O)cc1 | inactive
Cc1ncc(CO)c(CN)c1O | inactive
Cc1nc(N)nc(N)c1-c1ccc(Cl)c(Cl)c1 | 944 nM (active)
CCOc1ccc(OCC)c(Cl)c1 | inactive
O=S(=O)(O)C(F)(F)F | inactive
CCCCCCn1c(=O)c2c(ncn2C)n(C)c1=O | inactive
CC(CNC1CCCCC1)OC(=O)c1ccccc1 (stereo not drawn) | inactive
CCCc1c2oc(C(=O)O)cc(=O)c2cc2c(=O)cc(C(=O)O)n(CC)c12 | inactive
CCCCCCCCCC#N | inactive
Clc1cccc(-c2cc(Cl)cc(Cl)c2)c1 | inactive
CN1CCN(C2=Nc3cc(F)ccc3Cc3ccccc32)CC1 | inactive
